# In the library only some 3.2% were active in any assay of this set; here they are far more common.
# FLuc inh – firefly luciferase inhibition; P08659; Potency, µM (titrated, usually from 57.1 µM), without a hit: top-dose activity change, negative = inhibition, hits mostly inhibitors; purified firefly luciferase, luminescence, 8 min; 72,000 tested, 2.2% active; AID 411; active = well fitted inhibition curve with a large enough effect; inconclusive = small, poorly fitted or top-dose-only effect; also: % is scaled to controls: 0 for no effect and ±100 for the full control effect; nearly all actives have a fitted effect of over 40% in size
#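 Firefly luciferase (PKLight detection mix) with 10 uM ATP in pH 7.2 imidazole buffer (KCl, MgCl2, Tween 20, BSA). Compounds tested across a concentration series (qHTS). Luminescence read after 8 min at ambient temperature.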
# GBA mod – human lysosomal glucosylceramidase modulation; purified enzyme, resorufin glucoside fluorescence (screen aimed at inhibitors), 20 min; Potency, µM; 48,000 tested, 1.1% active; AID 360; in the data active = potency below about 15 µM; inconclusive = mostly about 16 µM to 33 µM;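 also: the screen sought inhibitors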
# Target sequence (P04062 whole entry, looked up): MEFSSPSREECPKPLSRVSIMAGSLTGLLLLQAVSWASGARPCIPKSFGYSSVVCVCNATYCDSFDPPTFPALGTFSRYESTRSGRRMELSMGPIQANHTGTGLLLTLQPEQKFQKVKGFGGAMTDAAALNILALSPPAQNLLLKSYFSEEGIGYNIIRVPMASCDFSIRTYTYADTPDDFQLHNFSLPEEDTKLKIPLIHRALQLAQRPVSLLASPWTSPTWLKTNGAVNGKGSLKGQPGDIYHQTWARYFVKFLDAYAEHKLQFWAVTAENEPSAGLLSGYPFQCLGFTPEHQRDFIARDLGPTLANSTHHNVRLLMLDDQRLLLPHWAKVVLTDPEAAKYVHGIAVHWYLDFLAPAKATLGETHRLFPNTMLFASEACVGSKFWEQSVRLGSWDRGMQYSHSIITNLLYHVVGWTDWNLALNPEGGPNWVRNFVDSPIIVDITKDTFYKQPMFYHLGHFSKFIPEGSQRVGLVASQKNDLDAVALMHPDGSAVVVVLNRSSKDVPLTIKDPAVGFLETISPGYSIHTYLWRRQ
#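 Compounds titrated against 0.2 nM normal enzyme, 30 uM resorufin beta-D-glucopyranoside substrate, citrate/phosphate buffer with taurocholate and tween-20, pH 5.9. Reaction ran 20 min at room temperature; fluorescence (Ex 548/Em 600) gave AC50.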
# Bst PK mod – modulators of Bacillus stearothermophilus pyruvate kinase; Potency, µM; 51,000 tested, 1.2% active; purified pyruvate kinase, luminescence ATP production; ribose 5-phosphate activator present at AC10; in the data active = potency below about 11 µM; inconclusive = mostly about 12 µM to 25 µM;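 the screen sought inhibitors and activators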;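 also: scaled between full activation by ribose 5 phosphate and full inhibition by luteolin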
# Active calls of the source: *; i = inactive; ? = inconclusive; . = no result shown; ! = not confirmed by another sample; [ ] = remark or other dose. Potency is read from the fitted curve at half-maximal effect.
SMILES,FLuc inh,GBA mod,Bst PK mod
c1ccc2c(NCCN3CCOCC3)nc(-c3ccc4c(c3)OCO4)nc2c1,-1.5%[2.29 µM],.,.
O=c1c(CCc2ccccc2)nc2cnc(Nc3ccccc3)nc2n1C[C@H]1CCCO1,-0.9%[11.4 µM],.,.
COc1ccc(-n2nc3ccccc3n2)cc1,-11.3%,>76.9,.
O=C(Nc1ccc2c(c1)OCCO2)c1ccc2nccnc2c1,10µM*,>76.9,?
COc1nc(-c2ccccc2)ccc1-c1noc(-c2ccco2)n1,-24.0%,i,>57
COc1ccc(C(=O)N2CCC3(CC2)CN(C(=O)NC(C)C)C3)cc1,-1.3%[11.4 µM],.,.
O=C(c1cnccn1)N1CCC2(CC1)CN(c1cccc(-c3ccccc3)c1)C2,-2.4%[11.4 µM],.,.
O=c1[nH]c(N2CCc3ccccc32)nc2c1CCCC2,-0.2%,>76.9,>57
C=CCn1c(/N=C/c2ccc(N(C)C)cc2)nc2ccccc21,3.98µM*,>76.9,1.41*
CC1Cc2ccccc2N1C(=O)c1ccc2c(c1)nnn2C (stereo not given),2.6%,>76.9,>57
CN(C)C(=O)CCc1nc(-c2ccc(C(C)(C)C)cc2)no1,1.8%,>76.9,>57
O=C(c1cc(C(F)(F)F)cc(C(F)(F)F)c1)N1CCC2(CCCN(Cc3nccs3)C2)CC1,-0.2%[11.4 µM],.,.
CCCn1c(=N)n(CCOc2ccc(OC)cc2)c2ccccc21,-5.0%,5.9*,>57
N=C(N)SCCc1ccc(OCc2ccc([N+](=O)[O-])cc2)cc1,2.4%,.,.
c1ccc(-c2nc(NCC3CCCO3)c3ccccc3n2)nc1 (stereo not given),-1.2%[25.5 µM],.,>11.4
Cc1cccc(Nc2nc(N)nc(CN3CCN(c4ccc(F)cc4)CC3)n2)c1,4.5%,3.29*,>57
CN1CCN(c2ncc3nc(-c4ccc(Cl)cc4)c(=O)n(C4CC4)c3n2)CC1,-1.3%[11.4 µM],.,.
Cc1n[nH]c(=O)[nH]c1=O,2.6%[25.5 µM],.,.
CC(C)(C)NC(=O)NC(=O)COc1ccccc1C#N,20µM*,>76.9,i
CN1CCN(CC(C)(C)NS(=O)(=O)c2ccc(Cl)cc2)CC1,1.7%,14.2*,>57
COc1ccc(NS(=O)(=O)c2cc(C)ccc2C)cc1,-0.6%,.,>11.4
O=C(CCc1ccc(O)cc1)c1c(O)cc(O)cc1O[C@@H]1O[C@@H](CO)[C@@H](O)[C@@H](O)[C@H]1O,0.3%[11.4 µM],.,.
C/C=C\C[C@H](C)[C@H](O)[C@H]1C(=O)N[C@@H](CC)C(=O)N(C)CC(=O)N(C)[C@@H](CC(C)C)C(=O)N[C@@H](C(C)C)C(=O)N(C)[C@@H](CC(C)C)C(=O)N[C@@H](C)C(=O)N[C@@H](C)C(=O)N(C)[C@@H](CC(C)C)C(=O)N(C)[C@@H](CC(C)C)C(=O)N(C)[C@@H](C(C)C)C(=O)N1C,3.3%[25.5 µM],.,.
Cn1c(C(=O)Nc2ccc3c(c2)OCO3)cc2sccc21,7.94µM*,>76.9,6.37*
COc1ccc(NC(=O)Nc2nccs2)cc1,12.6µM*,>76.9,i
SMILES,FLuc inh,GBA mod,Bst PK mod
N#Cc1nc(Cc2cccc3ccccc23)oc1NCCCN1CCOCC1,1.7%,>76.9,>57
CCc1ccc2c(-c3cccc(Cl)c3)nc(=O)n(CC)c2n1,2.4%,.,.
O=C(Oc1ccc2c(c1)OCC2=O)c1ccccc1,-16.2%,>76.9,>57
CCOC(=O)Cc1csc(NC(=O)c2ccc(Br)s2)n1,-5.1%,.,.
COc1ccc(OC)c(Nc2nc(-c3cccs3)cs2)c1,-7.2%,>76.9,.
CN1CC[C@@]2(CCCN(S(=O)(=O)c3ccccc3)C2)C1,-3.2%[11.4 µM],.,.
OCc1nc2ccccc2n1CCCOc1ccc(Br)cc1,12.6µM*,i,?
S=C(c1ccc(-c2ccccc2Cl)o1)N1CCOCC1,15.8µM*,.,.
Cc1ccc(S(=O)(=O)NCCc2ccncc2)cc1,0.4%,.,.
Cc1ccc(C(=O)Nc2nc3ccccc3c(=O)s2)cc1,?,>76.9,6.81*
O=c1[nH]c(-c2ccccc2O)nc2c1CCCC2,-0.7%,7.46*,>57
COc1ccc(-c2ccc(-c3noc(-c4ccco4)n3)c(OC)n2)cc1,2.4%,7.68*,>57
CCOC(=O)Cc1csc(NC(=O)c2ccc3c(c2)OCO3)n1,20µM*,>76.9,.
O=C1C[C@@H](O)[C@@H](O)[C@H]2[C@@H]3C(=O)N(C4CCCCC4)C(=O)[C@@H]3CC[C@H]12,0.8%[11.4 µM],.,.
O=c1cnc2cnc(Nc3ccccc3)nc2n1C1CC1,1.0%[11.4 µM],.,.
O=C(O)C(F)(F)C(F)(F)C(F)(F)C(F)(F)C(=O)O,1.8%[11.4 µM],.,.
CCN1CCN(c2cc(C)c3cc(NC(=O)c4cncc(Br)c4)ccc3n2)CC1,-2.7%,3.7*,>57
CN1CCc2cc(O)c(O)cc2[C@H](c2ccccc2)C1,-21.1%,.,.
[O-][n+]1c(CN2CCCCC2)nc2cccc3c2c1-c1ccccc1-3,3.2%[11.4 µM],.,.
N#CCCn1c(=O)c(-c2ccccc2)nc2cnc(OCc3ccccc3)nc21,0.9%[11.4 µM],.,.
CN(C)C(=O)c1ccc(-c2cncnc2N2CCNCC2)cc1,0.6%[2.29 µM],.,.
CC(=O)Nc1ccc(NC(=O)c2cc(C)nn2-c2ccccc2)cc1,0.8%,12.3*,>57
CN1CCN(S(=O)(=O)c2ccc(N(C)Cc3cccs3)nc2)CC1,1.8%,4.48*,>57
O=C(O)[C@H]1C[C@H](C(=O)O)N1,-7.5%,.,.
C=CCn1c(COc2ccc(F)cc2)nnc1SCC(=O)NC(=O)NCc1ccco1,-33.5%,15.2*,>57
SMILES,FLuc inh,GBA mod,Bst PK mod
Cn1cccc1C(=O)N1CCC[C@@]2(CCN(c3ccccc3)C2)C1,-1.5%[11.4 µM],.,.
Clc1ccc(C(c2nnnn2C2CCCCC2)N(Cc2cccnc2)Cc2ccco2)cc1 (stereo not given),2.9%,12.8*,>57
CC(C)c1nc(SCC(=O)N2CCCC2)c2ccccc2n1,7.94µM*,>76.9,.
O=C(Nc1ccc(SC(F)F)cc1)c1ccc2nccnc2c1,?,12.4*,.
CCSc1nc(N)c2c3c(sc2n1)CCC3,-16.0%[25.5 µM],.,>25.6
NC(=O)c1cnn2c(C(F)(F)F)cc(-c3ccc(F)cc3)nc12,-2.1%,>76.9,2.68*
Cc1cc(=O)[nH]c(SCC(=O)N2CCC(C(N)=O)CC2)n1,2.0%,>76.9,>57
O=c1[nH]c(SCc2ccc(F)cc2)nc2c1cnn2-c1ccc(F)cc1,0.6%,.,.
CCc1ccc(CNc2ccc(O)cc2)cc1,-9.1%,11*,.
O=C(O)C12CC3(C(=O)O)CC(C(=O)O)(CC(C(=O)O)(C1)C3=O)C2=O,-0.2%[11.4 µM],.,.
COc1ccc(NC(=O)Nc2ccc(N(C)C)cc2)cc1,12.6µM*,>76.9,.
O=C(CN(CCCN1CCOCC1)C(=O)Cn1nnc(-c2ccc(F)cc2)n1)NC1CCCCC1,-1.4%,3.96*,>57
Cc1ccc(C[C@H](Cc2nc3ccccc3[nH]2)c2nc3ccccc3[nH]2)cc1,-4.9%[11.4 µM],.,.
Clc1ccc(Nc2nc(NCCN3CCOCC3)nc(N3CCOCC3)n2)cc1,-1.7%,.,.
COc1ccc(C2NC(=O)NC3=C2CCc2ccccc23)cc1 (stereo not given),4.4%,>76.9,.
Cn1c(=O)cnc2cnc(Nc3ccccc3)nc21,0.2%[11.4 µM],.,.
O=C(NC1=NCCS1)NC12CC3CC(CC(C3)C1)C2,-7.7%,13.6*,>57
CCCn1c(-c2ccc(OC)cc2)nc2ccccc21,-5.2%,.,.
O=S(=O)(c1ccccc1)N1CCC2(CC1)CN(Cc1ccccc1)C2,0.2%[11.4 µM],.,.
CN(C)c1nc(-c2ccccc2C(F)(F)F)nc2ccccc12,-1.3%[2.29 µM],.,.
CN1CCN(c2ncc3nc(-c4cccc(C#N)c4)c(=O)n(CCc4ccccc4)c3n2)CC1,0.7%[11.4 µM],.,.
O=c1nc2n(c3c1oc1ccccc13)Cc1ccccc1-2,1.8%,?,i
CCCC(=O)Nc1ccc2oc(-c3cccnc3)nc2c1,-13.6%,?,.
O=c1c(-c2ccc(O)cc2)coc2cc(O)ccc12,10µM*!,.,.
COC(=O)[C@@H]1CC[C@H](C)[C@@H](c2ccc(C)cc2)N1C(=O)c1ccc(/C=N\O[C@@H](C)c2cn([C@H]3COC[C@H]3O)nn2)cc1,-0.7%[11.4 µM],.,.
CCNc1ncc2nc(-c3cccs3)c(=O)n(C)c2n1,-4.9%[11.4 µM],.,.
CCN(C(=O)CCc1nc(-c2ccccc2F)no1)c1cc(OC)ccc1OC,1.5%,15.2*,>57
NC(=O)C1CCN(c2nc(-c3ccccc3)nc3ccccc23)CC1,-2.4%,>76.9,.
Cc1nn2cc(-c3ccc(-c4ccccc4)cc3)nc2s1,1µM*,>76.9,.

# Assay outcomes as filed in PubChem BioAssay.
